# Compound activity (PubChem BioAssay)
# NPC1 prom act: qHTS Assay for NPC1 Promoter Activators | Huh7 NPC1 promoter luciferase reporter, 24 h | Potency, µM (series often up to 9.22 µM), for the others: at the highest dose activation, hits mostly activators | 320,000 compounds, 2.4% hits | AID 485313, 2010; also: % of control where 0% means no effect; nearly all actives have a fitted effect of over 60% in size
#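 Luminescence from an NPC1 promoter-driven luciferase reporter in stably transfected Huh7 cells was measured after 24 h compound treatment at 37 °C, followed by 10 min ambient incubation with luciferase detection reagent.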
# Rab9 promoter act: qHTS Assay for Rab9 Promoter Activators; 320,000 compounds, 2.8% hits; Potency, µM (highest dose often 9.22 µM), for the others: at the top dose activation, negative = inhibition, hits mostly activators; Huh7 Rab9 promoter-luciferase reporter, luminescence, 24 h; also: % of control where 0% means no effect; nearly all actives have a fitted effect of over 60% in size
#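 Stable Rab9-luc Huh7, 1500 cells/well, 2 h settle; cmpd in DMSO, 24 h, 37 °C/5% CO2; luciferase reagent 10 min RT; luminescence.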
# ELG1 genotox: qHTS screen for small molecules that induce genotoxicity in human embryonic kidney (HEK293T) cells expressing luciferase-tagged ELG1; HEK293T ELG1-luciferase reporter, luminescence, 16 h; Potency, µM (highest dose often 46 µM), for inactives: top-dose activity change, positive = activation, hits mostly activators; 330,000 compounds, 1.3% hits; also: % of control where 0% means no effect; nearly all actives have a fitted effect of over 60% in size
#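 After overnight (16 hr) compound treatment at 37 °C, ELG1-luciferase HEK293T cells were lysed with ONE-Glo; luminescence quantified 30 min later at room temperature.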
# p53 reactivator: qHTS assay for re-activators of p53 using a Luc reporter; AID 504706, 2011; 320,000 compounds, 0.063% hits; H1299 p53-A138V BP100-luciferase reporter, luminescence, 24 h; Potency, µM (top dose mostly 92.2 µM), for the others: at the highest dose activity change, positive = activation, usual class: activators; also: % of control where 0% means no effect; nearly all actives have a fitted effect of over 45% in size
#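 p53-null H1299 cells stably carrying temperature-sensitive p53-A138V and a BP100-luciferase reporter were pinned with compounds (4-point, 1:5 series) and held 24 hrs at 37 deg C. Luminescence was read 10 min after detection reagent.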
# SMN2 splice up: qHTS Assay for Enhancers of SMN2 Splice Variant Expression; HEK293 SMN2-luciferase splicing reporter, luminescence, 30-36 h; Potency, µM (highest dose often 46.1 µM), for the others: top-dose activity change, positive = activation, usual class: activators; 210,000 compounds, 2.8% hits; also: % of control where 0% means no effect; nearly all actives have a fitted effect of over 55% in size
#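 HEK293 cells carry an SMN2 […]–luciferase reporter in which exon 7 inclusion puts luciferase in frame. Cells were plated 10-12 h before compound addition, then incubated 30-36 h at 37C. ONE-Glo luminescence was read; sodium butyrate at 4.5 mM final served as control.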
# FLuc modulator: qHTS profiling assay for firefly luciferase inhibitor/activator using purifed enzyme and Km concentrations of substrates (counterscreen for miR-21 project). 360,000 compounds, 6.9% hits. Luciferin 4-monooxygenase (Photinus pyralis), P08659. purified FLuc, Km substrates, luminescence inhibition. Potency, µM (highest dose often 57.5 µM), for the others: top-dose activity change, negative = inhibition, hits mostly inhibitors. AID 588342, 2011;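 also: plate controls were vehicle for no effect and reference inhibitor for full effect; nearly all actives have a fitted effect of over 55% in size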
# Target sequence (P08659 whole entry, looked up): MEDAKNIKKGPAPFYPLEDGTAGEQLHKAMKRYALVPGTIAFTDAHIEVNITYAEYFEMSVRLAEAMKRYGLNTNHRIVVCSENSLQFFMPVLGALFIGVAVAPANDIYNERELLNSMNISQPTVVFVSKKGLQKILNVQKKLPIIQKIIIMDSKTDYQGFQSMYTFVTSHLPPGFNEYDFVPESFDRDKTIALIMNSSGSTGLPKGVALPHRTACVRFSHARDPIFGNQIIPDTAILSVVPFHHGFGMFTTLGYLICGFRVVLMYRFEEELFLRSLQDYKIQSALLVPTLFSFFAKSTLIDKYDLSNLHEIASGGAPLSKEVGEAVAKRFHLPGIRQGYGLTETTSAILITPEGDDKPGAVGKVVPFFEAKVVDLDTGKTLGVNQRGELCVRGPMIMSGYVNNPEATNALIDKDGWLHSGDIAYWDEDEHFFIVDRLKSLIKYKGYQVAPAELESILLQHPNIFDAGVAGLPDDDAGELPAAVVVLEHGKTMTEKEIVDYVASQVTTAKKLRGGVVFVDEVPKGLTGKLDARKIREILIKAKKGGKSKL
#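 Biochemical qHTS of compounds, final roughly 60 µM downward over six points, against 10 nM purified firefly luciferase using Km concentrations of substrates (10 uM D-luciferin, 10 uM ATP) in Tris acetate pH 7.5 buffer; luminescence output.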
# Active calls of the source: *; u = inconclusive; x = not tested or not shown; [ ] = dose if it differs, or a comment. Sampled rows, rich in hits. Any-hit rate of the full collection: about 7.3%. Calls follow the shape of the dose curve; as a rule, active = well fitted curve in the direction sought with a large enough effect; inconclusive = small, poorly fitted or top-dose-only effect, or another doubt; inactive = no such curve, though single readings can be large; an effect the other way counts as inactive or inconclusive. Potency is read from the fitted curve at half-maximal effect.
SMILES,NPC1 prom act,Rab9 promoter act,ELG1 genotox,p53 reactivator,SMN2 splice up,FLuc modulator
CCNS(=O)(=O)c1ccc(CCC(=O)NCc2ccccn2)cc1,-5%,-2%,u,x,x,5%
Fc1cccc(NCc2cccn2-c2nnc(N3CCOCC3)s2)c1,x,x,x,x,x,-3%
COc1ccc(-c2csc3c2[N+]2=CCC=C2C3=O)cc1,x,x,x,x,-13%[9.22 µM],x
Cc1cc(C(=O)COC(=O)c2ccc(Cl)c(S(N)(=O)=O)c2)c(C)n1C1CC1,4µM*,1.8µM*,15%,u,x,4.8µM*
CC(=O)c1ccc(Nc2nc(=O)c3cccnc3s2)cc1,x,x,x,x,u,-10%
Cc1cc(NC(=O)C(C)Oc2ccc(Cl)cc2Cl)no1 (configuration not stated),5%,-2%,10%,15%,x,24µM*
CCCOc1ccccc1-c1nc2c([nH]1)c(=O)[nH]c(=O)n2C,-1%,-1%,u,-10%,28µM*,7%
Fc1cc(F)cc(NC(=S)N2CCC(c3ccccc3)C2)c1 (configuration not stated),u,3.5µM*,u,u,13µM*,u
COc1cc(C2Nc3ccccc3C(=O)N2c2ccc(Cl)cc2)c(Cl)cc1OCC(=O)O (configuration not stated),3.2µM*,2.5µM*,u,u,13µM*,u
Cc1cc(OCC(=O)O/N=C(\N)Cc2cccs2)ccc1Br,-1%,2%,-1%,11%,7%,u
Cc1cc(NC(=O)C2CCCCC2)ccc1NC(=O)c1ccccc1Cl,0%,-2%,0%,-2%,-3%,-2%
Clc1nc(Nc2ccc(N3CCOCC3)cc2)c2ccccc2n1,-6%,7%,-9%,-3%,-39%,2%
Cc1ccccc1NCCNc1ccccc1C,-1%,3%,3%,3%,2%,-12%
C=CCC(O)c1ccccc1 (configuration not stated),x,x,x,x,-1%,x
Cc1ccc(-c2nnc(-c3ccc4c(c3)OCO4)o2)cc1,1µM*,0.71µM*,6.5µM*,3%,11µM*,1.3µM*
CS(=O)(=O)N(CC(=O)Nc1ccccc1Cl)c1ccc(Cl)cc1,1%,-24%,2%,-3%,x,-6%
C/C(=N\NC(=O)c1ccc(N/N=C(\C)c2ccc(O)cc2)cc1)c1ccc(O)cc1,u,u,0%,0%,x,4.8µM*
CC(=O)Nc1cccc(NC(=O)CSc2nc3ccccc3o2)c1,6%,0%,-2%,15%,15%,-15%
O=C(O)c1cc(NC(=O)c2ccc(Cl)c([N+](=O)[O-])c2)cc(C(=O)O)c1,-4%,-11%,u,-5%,-17%,-5%
CCOC(=O)c1ccccc1NC(=O)CN(c1cc(C(F)(F)F)ccc1Cl)S(C)(=O)=O,x,x,x,x,-18%,4%
COc1ccccc1Nc1nnc(SCC2CCCCO2)s1 (configuration not stated),3.5µM*,2.5µM*,u,2%,u,1.5µM*
CCCNC(=O)COC(=O)/C(C#N)=C/c1cc(C)n(CCC)c1C,-1%,14%,16%,5%,-6%,0%
CCN(CC)c1ccc(/C=N/NC(=O)c2c[nH]c3ccccc23)cc1,6%,1%,1%,3%,-17%,11µM*
CCOc1cc(C(=O)Nc2ccc(-c3nc4cc(Cl)ccc4o3)cc2)cc(OCC)c1OCC,x,x,x,x,-3%,-8%
Cc1ccc(OC(=O)c2sc3ncn(C)c(=O)c3c2C)cc1,2.8µM*,2.8µM*,14%,2%,17%,u
SMILES,NPC1 prom act,Rab9 promoter act,ELG1 genotox,p53 reactivator,SMN2 splice up,FLuc modulator
c1ccc(-c2nccc(-c3ccc4c(c3)OCO4)n2)cc1,u,u,u,23%,u,19µM*
CC(C)CN(C)C(=O)CCc1nnc(Cc2cccc(C(F)(F)F)c2)o1,u,2.8µM*,u,u,x,24µM*
Cc1ccc2c(=O)cc(C(=O)Nc3c(C(=O)c4ccc(F)cc4)oc4ccccc34)oc2c1C,x,x,x,x,9%,-4%
CCN(CC)c1ccc2cc(C(C)=O)c(=O)oc2c1,1%,20%,u,u,4%,u
O=C(Cc1ccccc1)Nc1ccc(CN2CCOCC2)cc1,u,u,12µM*,u,22µM*,u
CC(=O)c1ccc(N2CCN(C(=O)c3cc4c(s3)CCCC4)CC2)cc1,5%,17%,14%,0%,11%,24µM*
C=CC[C@](C)(O)c1ccccc1,x,x,x,x,-1%,x
Cc1ccccc1Nc1c(-c2ccc(N3CCOCC3)cc2)nc2cnccn12,u,u,u,10%,x,1.5µM*
O=C(NNc1ncnc2c1cnn2-c1ccc(F)cc1)c1ccco1,3%,11%,10%,0%,x,-16%
COc1ccc(/C=C2\C(=O)OCc3cc(OC)c(OC)cc32)cc1OC,3%,-12%,18%,4%,12%,13µM*
Cc1cccc(C(=O)Nc2ccc(-c3nc4ccccc4s3)cc2Cl)c1,x,x,x,x,x,-6%
CC(C)OC(=O)CSc1ncnc2c1cnn2-c1ccccc1,2%,20%,27%,-13%,-14%,8.5µM*
COC(=O)c1c(-c2cccs2)csc1NC(=O)c1ccc(C)cc1,x,x,x,x,x,5.4µM*
Cc1ccccc1C(=O)O/N=C(\c1ccccc1)c1ccccn1,0%,0%,-2%,19%,20%,21µM*
CCc1nc(-c2cc(S(=O)(=O)N3CCN(c4ccc(F)cc4)CC3)ccc2OC)no1,x,x,x,x,x,-16%
O=C(/C=C/c1ccc(F)cc1)c1ccc(N2CCOCC2)cc1,6%,26%,4%,8%,x,1.2µM*
Clc1cccc(Cl)c1/C=C/c1ccn[nH]1,-21%,8%,11%,0%,x,17µM*
